According to PubChem BioAssay AID2401 (Southern Research Specialized Biocontainment Screening …, 2010):
Among all 2,200 compounds or so, about 530 (24%) were called active. A selection follows. Results with a measured potency or affinity are listed apart. Values without a mark were called inactive.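 Rule for the calls: active = inhibition above a set limit at one or more concentrations of the dose series; inactive = inhibition under that limit at every dose.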

Experiment: S. Typhimurium nonspecific reporter signal inhibition – Salmonella Typhimurium, GFP fluorescence, counter-screen for PhoP regulon inhibitor project, dose response (AID 2401);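 note: S. typhimurium with Mg-insensitive nmpC-GFP reporter grown at 10 µM Mg2+; drop in reporter fluorescence reflects general culture growth inhibition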
Details: 4 h; series mostly up to 150 µM; inhibition: at the top concentration
In the case of CC1(C)CC(=O)C(/C=N/c2ncccc2C(=O)O)=C(O)C1, the “inhibition” value is reported as -7.77%. For CCOC(=O)c1ccc(NC(=O)Nc2cc(C)on2)cc1, the “inhibition” value was -22.6%. For COc1ccc(NC2=NC(=S)N(c3cccc(C)c3)C23CCCCC3)cc1, the “inhibition” value was -30.8%. For CN(C)c1ccc(Nc2nc(-c3cccnc3)cs2)cc1, the “inhibition” value was 31%. For CCC(CC)NC(=O)COC(=O)c1ccc(OCC(=O)Nc2ccccc2OC)c(OC)c1, the “inhibition” value was -12.6%. With O=C(O)C1CCCN1S(=O)(=O)c1ccc2[nH]c(=O)c(=O)[nH]c2c1 (stereo not given) the “inhibition” value was -21.6%. In the case of N=c1n(CCO)c2ccccc2n1Cc1ccc(Cl)cc1, the “inhibition” value is reported as 10.3%. For N=c1n(Cc2ccc(Cl)cc2)c2ccccc2n1CC(O)c1ccco1 (stereo not given), the “inhibition” value was 38.9%. For N#CCC1c2ccccc2CCN1C(=O)Nc1ccc(Cl)cc1 (stereo not given), the “inhibition” value was -25.1%. In the case of N/C(=N\c1nc2ccccc2o1)NC(=O)c1ccccc1F, the “inhibition” value is reported as -4.05%. In the case of Cn1c(-c2ccc(N)cc2)nc2ccccc21, the “inhibition” value is reported as -13.6%. In the case of CCCCCOc1ccc(NC(=O)C(=O)NCCC2=CCCCC2)cc1, the “inhibition” value is reported as -29%. With CN1/C(=C/C2CC(=O)N(c3cccc4ccccc34)C2=O)C(C)(C)c2ccccc21 (stereo not given) the “inhibition” value was 37.3%. For CN1/C(=C\C=N\NC(=O)c2ccccc2Br)C(C)(C)c2ccccc21, the “inhibition” value was 9.45%. In the case of C=CCNC(=O)c1ccc(N(C)S(=O)(=O)c2ccc(OC)cc2)cc1, the “inhibition” value is reported as -4.35%. In the case of CC(=O)Nc1nc(-c2ccc(Cl)cc2)nc(C)c1C(C)=O, the “inhibition” value is reported as -23.7%. With COC(=O)c1ccccc1NC(=O)NCc1ccc2c(c1)OCO2 the “inhibition” value was -23.4%. In the case of c1ccc(-c2cnn3nnnc3n2)cc1, the “inhibition” value is reported as 1.88%. In the case of O=C(NCc1cccs1)Nc1cccs1, the “inhibition” value is reported as -33.1%. In the case of CSc1nnc2c3c4c(sc3nc(-n3nc(C)cc3C)n12)COC(C)(C)C4, the “inhibition” value is reported as -11.8%. For CC(C)Cn1cnc2sc3c(c2c1=N)CCCC3, the “inhibition” value was -4.26%. In the case of Cn1c(NCc2cc(Br)ccc2O)nc2ccccc21, the “inhibition” value is reported as -21.2%. With COc1cc(/C=C2/SC(=S)N(CC(=O)Nc3cccnc3)C2=O)cc(OC)c1OC the “inhibition” value was -45.8%. For CC1Cc2ccccc2N1C(=O)COC(=O)c1ccc(S(=O)(=O)N(C)C)cc1 (stereo not given), the “inhibition” value was -26.3%. For O=C(NC1CCCCC1)C(c1ccncc1)N(CC1CCCO1)C(=O)C(F)(F)F (stereo not given), the “inhibition” value was 3.65%. In the case of CCn1nnc(-c2ccccc2NC(=O)c2ccc(-n3cnnn3)cc2)n1, the “inhibition” value is reported as -6.44%. For c1ccc(COc2ccccc2CNCc2cccnc2)cc1, the “inhibition” value was -26%. For CCCCNCCCOc1cccc(Cl)c1Cl, the “inhibition” value was 16.4%. For Clc1ccc(OCCCn2ccnc2)c(Br)c1, the “inhibition” value was 16.8%. With O=C(COc1ccc(Br)cc1Cl)NC(=O)NCc1ccccc1 the “inhibition” value was -5.96%. For Clc1cc(Br)ccc1OCCn1ccnc1, the “inhibition” value was 11.8%. With CC(C)NCCCOc1ccc(Cl)cc1Br the “inhibition” value was 10.7%. In the case of CCN(Cc1ccccc1)C(=O)CN1C(=S)NC(C)(C)CC1C (stereo not given), the “inhibition” value is reported as -9.86%. In the case of CCOC(=O)Nc1ccc(C)cc1C, the “inhibition” value is reported as -17.9%. In the case of COC(=O)c1[nH]c2ccc(C)cc2c1NC(=O)Nc1ccc(OC)cc1, the “inhibition” value is reported as -17.9%. With O=C(/C=C/c1cccs1)N1CCN(Cc2ccc3c(c2)OCO3)CC1 the “inhibition” value was -15.1%. With O=C(Nc1cccc2ccccc12)c1ccc(Cn2cc(Cl)cn2)cc1 the “inhibition” value was 0.25%. In the case of NC(=O)c1cnn(Cc2ccc(Cl)cc2)c1N, the “inhibition” value is reported as -17.2%. In the case of CN(C)c1ccnc(Oc2ccc(F)cc2)c1C#N, the “inhibition” value is reported as -16.6%. For COc1ccc(CN=C2Nc3ccccc3CS2)cc1, the “inhibition” value was -0.21%. In the case of O=C(N/N=C/c1cn(-c2ccccc2)nc1-c1ccc(F)cc1)c1ccc2c(c1)OCO2, the “inhibition” value is reported as 24.5%. In the case of Fc1ccc(-c2n[nH]c(=S)n2/N=C/c2c[nH]c3ccccc23)cc1, the “inhibition” value is reported as 12.6%. For Cc1cc(=O)[nH]c(N/N=C/c2c[nH]c3ccccc23)n1, the “inhibition” value was -27.2%. For CCCCn1c(/N=C/c2c[nH]c3ccccc23)nc2ccccc21, the “inhibition” value was 19.1%. For Cc1c(NS(=O)(=O)c2ccccc2)c(=O)n(-c2ccccc2)n1C, the “inhibition” value was -18.6%. In the case of Cc1ccc2nc(SCC(=O)NCc3ccco3)[nH]c2c1, the “inhibition” value is reported as 0.53%. With Cc1cccc(Nc2nnc(SCC(=O)NC3CCCc4ccccc43)s2)c1 (stereo not given) the “inhibition” value was -3.06%. In the case of Nc1cc(Br)c(N)c(Br)c1, the “inhibition” value is reported as -3.53%. With CC(=O)Nc1c(O)nc(SCC(=O)N2CCN(c3ccc(F)cc3)CC2)[nH]c1=O the “inhibition” value was -33.4%. For CCOC(=O)CNS(=O)(=O)c1c(C)noc1C, the “inhibition” value was -21.7%. With CC1=C(C(=O)Nc2cccnc2)C(c2ccccn2)n2nnnc2N1 (stereo not given) the “inhibition” value was -1.7%. For Cc1ccc(-n2nnnc2SCC(=O)Nc2ncc(Cc3ccccc3Cl)s2)cc1, the “inhibition” value was -23.2%. For Cc1ccc([N+](=O)[O-])cc1-c1ccc(/C=C(\C#N)c2[nH]nc(N)c2C#N)o1, the “inhibition” value was -2.4%. In the case of CCOC(=O)Cn1nnnc1C(C(C)C)N(Cc1cccs1)Cc1cc2cc(C)ccc2[nH]c1=O (stereo not given), the “inhibition” value is reported as -3.99%. In the case of O=C(Nc1cnn(Cc2ccc(F)cc2)c1)c1cnccn1, the “inhibition” value is reported as -15.5%. In the case of Cc1ccc2cc(CN(CCO)Cc3nnnn3Cc3ccc(F)cc3)c(=O)[nH]c2c1, the “inhibition” value is reported as -11.4%. With Cc1cc(/C=N/NC(N)=S)c(C)n1-c1ccc(Cl)c(Cl)c1 the “inhibition” value was -8.78%. In the case of N#C/C=C(/N)c1ccc(Br)cc1, the “inhibition” value is reported as 8.99%. With Cc1ccc(/C=C/c2nnc(-c3ccc(C)cc3)o2)cc1 the “inhibition” value was 6.49%. In the case of O=C(c1[nH]ncc1-c1ccc(Cl)cc1)C1CO1 (stereo not given), the “inhibition” value is reported as -25.8%. With O=C1c2ccccc2C(=O)N1CCCc1nc2ccccc2c(=O)n1Cc1ccco1 the “inhibition” value was -27.4%. In the case of CCn1c(=O)c2c(O)cc(=O)oc2c2ccccc21, the “inhibition” value is reported as -11%. In the case of COc1ccc(S(=O)(=O)n2ccc(-c3ccc(OCCN(C)c4ccccn4)cc3)n2)cc1, the “inhibition” value is reported as -26.2%. In the case of COC(=O)c1ccc(NC(=S)NCCc2cccc(C)c2)cc1, the “inhibition” value is reported as -15.9%. With CCOC(=O)C1=C(c2ccccc2)NC(SC)=C(C#N)C1c1ccco1 (stereo not given) the “inhibition” value was -18.8%. In the case of CC1OC(Nc2cccc3ccccc23)C(O)C(O)C1O (stereo not given), the “inhibition” value is reported as -28.1%. With Cc1nc2ccccc2n1CC(=O)N/N=C\C=C\c1ccccc1 the “inhibition” value was -17.8%. In the case of c1ccc(CNc2ncnc3ccccc23)cc1, the “inhibition” value is reported as 37.4%. With COc1ccc(Nc2nc(NCc3ccco3)nc(N/N=C/c3ccccc3Cl)n2)cc1 the “inhibition” value was 10.1%. With Cc1ccc(-c2nc(NCc3cccnc3)c3ccccc3n2)cc1 the “inhibition” value was 8.39%. For Cc1ccc2[nH]c3c(NCc4ccco4)ncnc3c2c1, the “inhibition” value was -14.2%. In the case of Cc1cccc(C(=O)NC(NCc2ccco2)C(Cl)(Cl)Cl)c1 (stereo not given), the “inhibition” value is reported as -36%. For c1ccc(CN2CCN(c3nc(NCc4ccco4)c4ccccc4n3)CC2)cc1, the “inhibition” value was 10.5%. With COc1ccc(-c2csc(NCc3ccco3)n2)cc1 the “inhibition” value was 16.3%. In the case of Oc1ccccc1Nc1nc(NCc2ccco2)c2ccccc2n1, the “inhibition” value is reported as 33.4%. In the case of C#CC(C)(CC)NC(=O)c1cc(OC)c(OC)c(OC)c1 (stereo not given), the “inhibition” value is reported as -28.1%. For COC(=O)c1ccc(C)c(NC(=O)CN(c2cc(OC)ccc2OC)S(C)(=O)=O)c1, the “inhibition” value was -12.7%. With CN(CC(=O)Nc1ccc(C#N)cc1)Cc1ccc(Cl)cc1 the “inhibition” value was -2.33%. In the case of Cc1cccc(C)c1Nc1nnc(SCC(=O)Nc2sccc2C#N)s1, the “inhibition” value is reported as 1.76%. With COc1ccc(S(=O)(=O)n2nc(OC(=O)c3cccs3)cc2N)cc1 the “inhibition” value was 2.91%. With CCC(CC)c1nnc(NC(=O)Oc2ccccc2)s1 the “inhibition” value was -6.28%. In the case of CCOc1cccc(CNc2ccc(O)cc2)c1OCc1ccc(Cl)cc1Cl, the “inhibition” value is reported as -17.2%. In the case of CCOc1ccc(/C(O)=C2\C(=O)C(=O)N(CCN(C)C)C2c2cccc(OC)c2OC)cc1Cl (stereo not given), the “inhibition” value is reported as -12.7%. With Cc1ccc(OCc2nnc(SCC(=O)Nc3ccc4c(c3)OCO4)n2C)cc1 the “inhibition” value was -6.69%. For BrC(=C\c1ccccc1)/C=N/N1CCN(c2ccccn2)CC1, the “inhibition” value was 9.97%. In the case of CCOC(=O)N1CCN(c2nc(C)c3c(n2)CCCC3=O)CC1, the “inhibition” value is reported as -44.6%. With COC(=O)C(C)N1C(=O)S/C(=C\c2cc(C)n(-c3ccccn3)c2C)C1=O (stereo not given) the “inhibition” value was -20.4%. With Cc1ccc(-c2nc3ccccc3[nH]2)cc1NC(=S)NC(=O)c1ccccc1Br the “inhibition” value was 23.6%. In the case of Cc1c(NS(=O)(=O)c2ccc(N(C)C3CCCCC3)c([N+](=O)[O-])c2)c(=O)n(-c2ccccc2)n1C, the “inhibition” value is reported as -2.79%. In the case of Cc1cc(C)cc(CC(Cc2nc3ccccc3[nH]2)c2nc3ccccc3[nH]2)c1 (stereo not given), the “inhibition” value is reported as 0.65%. In the case of COc1ccc(C(=O)N2CCN(C(=O)c3ccco3)CC2)cc1OC, the “inhibition” value is reported as 7.5%. With Cc1cccc2cc(C#N)c(N3CCN(C)CC3)nc12 the “inhibition” value was 32.9%. With CCOC(=O)c1c(NC(=O)Nc2ccc(C)cc2)sc2c1CCN(C)C2 the “inhibition” value was -18.4%. In the case of CC(C)(C)C1CCc2c(sc(NC(=O)c3cccs3)c2C(=O)N2CCCCC2)C1 (stereo not given), the “inhibition” value is reported as 19.4%. With NC(=O)c1c(NC(=O)CN2C(=O)CCC2=O)sc2c1CCCCC2 the “inhibition” value was -18.9%. With CCCCCOC(=O)C1=C(C)Nc2nnnn2C1c1ccc(OC)c(OC)c1OC (stereo not given) the “inhibition” value was -24.2%. With CCn1nnc(-c2ccccc2NS(=O)(=O)c2ccc(S(=O)(=O)N3CCCCCC3)cc2)n1 the “inhibition” value was -2.81%. In the case of O=C(CSc1ccc2c(c1)OCCO2)NCCc1ccc(Cl)cc1Cl, the “inhibition” value is reported as -35.5%. For Cc1[nH]c2ccccc2c1C(c1ccncc1)N1CCN(c2ccc(F)cc2)CC1 (stereo not given), the “inhibition” value was 34.4%. In the case of Oc1ccc(C=Nc2ccc3ncccc3c2)c(O)c1, the “inhibition” value is reported as 33.2%. With Oc1ccc(C=Nc2cccc3ncccc23)c(O)c1 the “inhibition” value was -31.8%. In the case of CCCNC(=O)COC(=O)CCC(=O)c1ccc(F)cc1, the “inhibition” value is reported as -5.02%. With O=C1CC(N2CCN(Cc3ccccc3)CC2)C(=O)N1c1ccccc1 (stereo not given) the “inhibition” value was -12.2%. In the case of OCCNc1ccc(Cl)cc1, the “inhibition” value is reported as -4.09%. With OCCN(Cc1ccccc1)Cc1ccc(Cl)cc1 the “inhibition” value was 2.5%. With O=C(CN1CCCCCC1)Nc1cccc(Br)c1 the “inhibition” value was -13.7%. With COCCn1c(-c2ccccc2F)n[nH]c1=S the “inhibition” value was 8.43%. In the case of CCOC(=O)/C(=C/C=C/c1ccccc1)NC(=O)c1ccccc1, the “inhibition” value is reported as -13.2%. For O=c1cc(O)nc(SCc2ccccc2Cl)[nH]1, the “inhibition” value was -18.8%. For O=C1c2ccccc2C(=O)N1CCCc1nc(-c2ccccn2)no1, the “inhibition” value was 11.4%. With CC1=NN(c2ccc(Cl)cc2)C(=O)C1C(c1cccc(O)c1)c1c(C)[nH]n(-c2ccc(Cl)cc2)c1=O (stereo not given) the “inhibition” value was 16.4%. For O=C(Nn1c(O)c(C=C2N=c3ccccc3=N2)sc1=S)c1ccc(Cl)cc1, the “inhibition” value was -14.3%. For CCOC(=O)/C=C1\SCC(=O)N1CC(=O)NC1CCCCC1, the “inhibition” value was -17.8%. In the case of O=C(CN(c1ccc(F)cc1)S(=O)(=O)c1ccc2c(c1)OCCO2)NCc1cccnc1, the “inhibition” value is reported as -9.61%. In the case of S=C(c1ccc2c(c1)OCO2)N1CCCC1, the “inhibition” value is reported as 15%.
